Inconclusive results are not listed. Calls of active or inactive are those of the source. Calls come from the whole dose curve; as a rule, active = well fitted inhibition curve with a large enough effect; inconclusive = small, poorly fitted or top-dose-only effect, or effect the other way, or another doubt; inactive = no such curve, though single readings can be large or run the other way.
assay: Confirmation Concentration-Response Assay for lipid storage modulators; conditions: Drosophila S3 cells, lipid droplet BODIPY/CellTracker ratio, 18-24 h; series mostly up to 46.1 µM; note: nearly all actives have a fitted effect of over 80% in size
Summary of the method: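 Cells at 5,000/well received compound as a titration plus oleic acid (added as 400 uM solution) and were incubated 18–24 h at 24 °C. BODIPY 493/503 lipid signal and CellTracker Red cell count were read by 488-nm laser-scanning cytometry. Activity was normalised to 20 uM Triacsin C.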
Potency is the fitted concentration of half-maximal effect.

Row | SMILES | Potency
1 | COc1ccc(Cl)cc1NC(=O)CN(C)C(=O)CCCc1c[nH]c2ccccc12 | 22300 nM (active)
2 | CCCc1ccc(-c2csc(NC(=O)Cc3cccs3)n2)cc1 | 1580 nM (active)
3 | CCOc1ccc(CCNC(=O)c2cc3sccc3n2C)cc1OCC | 705 nM (active)
4 | COc1cc2c(cc1NC(=S)NC(=O)c1c(OC)cccc1OC)oc1ccccc12 | 2170 nM (active)
5 | COc1cccc(/C=C/C(=O)NCCc2ccc(OC)c(OC)c2)c1 | 1770 nM (active)
6 | N#Cc1ccsc1NC(=O)CN1CCN(S(=O)(=O)c2cc(Cl)ccc2Cl)CC1 | 2500 nM (active)
7 | CCN1CCCC1CNC(=O)C(=O)NCCc1ccc(OC)c(OC)c1 (stereo unspecified) | inactive
8 | c1ccc(CNc2ncnc3ccccc23)cc1 | 12500 nM (active)
9 | COc1ccc(CCNC(=O)CSc2nnc(CNc3ccc(Cl)cc3)o2)cc1OC | inactive
10 | Cc1ccc(-c2noc(C3CCCN(C(=O)c4ccccc4Br)C3)n2)cc1 (stereo unspecified) | inactive
11 | COCc1ccc(C(=O)NC(C)c2cnn(-c3ccccc3C)c2C)o1 (stereo unspecified) | 12500 nM (active)
12 | COc1ccc(/C=C\C(=O)NCc2ccc3[nH]c(C)cc3c2)cc1OC | 4450 nM (active)
13 | COc1ccc(CCNC(=O)CSc2nc(O)cc(=O)[nH]2)cc1OC | inactive
14 | CCn1c(Cc2ccc(OC)cc2)nnc1SCC(=O)Nc1cccc(C(=O)OC)c1 | inactive
15 | COc1ccc(CCCc2nnc(SCC(=O)Nc3nc(C)cs3)n2C)cc1C | 1410 nM (active)
16 | Cc1ccc(S(=O)(=O)N(C)C)cc1NC(=O)COC(=O)c1sc2cc(Cl)ccc2c1Cl | 14100 nM (active)
